In assay [1] the test system is PRMT1 (protein arginine N-methyltransferase 1). As to the kind of experiment: PRMT1 binders on small-molecule microarrays, primary screen, biochemical, small-molecule microarray, 635 nm fluorescence (AID 1088).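 Further: binding of Prmt1 protein to compounds spotted on small-molecule microarray slides.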 The conditions noted are these: small-molecule microarray binding, higher = more signal.
Assay [2] in a line: yeast growth modulation, basal conditions, primary screen, YJM789 clinical isolate, OD600, 24 h (AID 1089).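 Further: growth of clinical yeast isolate S. cerevisiae YJM 789 seeded 1000 cells per well; test concentration not given here.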 The settings on record: S. cerevisiae YJM789 growth, higher = more signal, called active from +8 up or from −8 down.
The nature of assay [3]: fission yeast growth modulation, primary screen, strain 972, OD600, 24 h, no modulator (AID 1090).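 Further: basal condition with compound alone and no growth modifier present; test concentration not given here.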 The settings on record: S. pombe 972 growth, higher = more signal, called active from +8 up or from −8 down.
The nature of assay [4]: S. cerevisiae growth modulation with rapamycin, primary screen, strain BY4716, OD600, 96 h (AID 1091). Further: test concentration not given here. The conditions noted are these: higher = more signal, called active from +8 up or from −8 down.
The target in assay [5] is Torsin-1A-interacting protein 2 (Homo sapiens) (UniProt Q8NFQ8). As to the kind of experiment: LULL1 binders on small-molecule microarray, primary screen, cell lysate, human LULL1 lysate, 635/667 nm fluorescence (AID 1092).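 Further: probe is lysate of COS7 cells overexpressing human LULL1; score merges per-feature 667 nm fluorescence with signal-to-noise.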 The conditions noted are these: hLULL1 lysate binding, 635 nm fluorescence, higher = more signal.
Sequence of Torsin-1A-interacting protein 2 (Homo sapiens) (Q8NFQ8 whole entry, looked up): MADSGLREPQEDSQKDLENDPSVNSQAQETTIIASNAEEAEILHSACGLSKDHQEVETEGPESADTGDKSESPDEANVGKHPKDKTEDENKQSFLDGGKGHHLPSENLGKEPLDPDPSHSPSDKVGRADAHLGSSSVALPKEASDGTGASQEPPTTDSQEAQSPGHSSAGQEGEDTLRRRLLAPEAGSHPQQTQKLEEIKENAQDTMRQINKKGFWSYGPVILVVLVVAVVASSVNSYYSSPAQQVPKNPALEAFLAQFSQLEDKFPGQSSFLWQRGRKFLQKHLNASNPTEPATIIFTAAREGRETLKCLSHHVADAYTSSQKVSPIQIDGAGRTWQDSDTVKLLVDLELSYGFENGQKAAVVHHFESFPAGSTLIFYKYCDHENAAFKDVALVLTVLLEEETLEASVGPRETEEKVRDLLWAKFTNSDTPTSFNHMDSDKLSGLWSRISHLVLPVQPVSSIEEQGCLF
Assay [6] can be described thus: E. coli growth modulation, two-sided OD650, primary screen, E. coli filamentation project, strain DRC41, 24 h (AID 1093).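 Further: MC1000 strain lacking acrAB efflux and sulA so SOS filamentation is blocked; test concentration not given here.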 The settings on record: OD650, 24 h, higher = more signal, called active from +8 up or from −8 down.
A short description of assay [7]: small-molecule microarray binders of probe aLefty2, primary screen, biochemical, biotinylated probe, 635/667 nm fluorescence (AID 1094).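 Further: score merges spot fluorescence near 667 nm with spot signal-to-noise ratio.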 The conditions noted are these: higher = more signal.
The test system of assay [8] is Noggin (protein binding on small-molecule microarray). The assay can be described thus: Noggin binders on small-molecule microarray, primary screen, biochemical, 635/667 nm fluorescence (AID 1095).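 Further: score merges 667 nm feature fluorescence with signal to noise over triplicate slides.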 The settings on record: 635 nm fluorescence, higher = more signal.
The target in assay [9] is Neurogenic locus notch homolog protein 3 (Homo sapiens) (UniProt Q9UM47). As to the kind of experiment: NOTCH3 binders on small-molecule microarray, primary screen, biochemical, 635/667 nm fluorescence (AID 1096). The conditions noted are these: NOTCH3 binding, 635 nm fluorescence, higher = more signal.
Sequence of Neurogenic locus notch homolog protein 3 (Homo sapiens) (Q9UM47 whole entry, looked up): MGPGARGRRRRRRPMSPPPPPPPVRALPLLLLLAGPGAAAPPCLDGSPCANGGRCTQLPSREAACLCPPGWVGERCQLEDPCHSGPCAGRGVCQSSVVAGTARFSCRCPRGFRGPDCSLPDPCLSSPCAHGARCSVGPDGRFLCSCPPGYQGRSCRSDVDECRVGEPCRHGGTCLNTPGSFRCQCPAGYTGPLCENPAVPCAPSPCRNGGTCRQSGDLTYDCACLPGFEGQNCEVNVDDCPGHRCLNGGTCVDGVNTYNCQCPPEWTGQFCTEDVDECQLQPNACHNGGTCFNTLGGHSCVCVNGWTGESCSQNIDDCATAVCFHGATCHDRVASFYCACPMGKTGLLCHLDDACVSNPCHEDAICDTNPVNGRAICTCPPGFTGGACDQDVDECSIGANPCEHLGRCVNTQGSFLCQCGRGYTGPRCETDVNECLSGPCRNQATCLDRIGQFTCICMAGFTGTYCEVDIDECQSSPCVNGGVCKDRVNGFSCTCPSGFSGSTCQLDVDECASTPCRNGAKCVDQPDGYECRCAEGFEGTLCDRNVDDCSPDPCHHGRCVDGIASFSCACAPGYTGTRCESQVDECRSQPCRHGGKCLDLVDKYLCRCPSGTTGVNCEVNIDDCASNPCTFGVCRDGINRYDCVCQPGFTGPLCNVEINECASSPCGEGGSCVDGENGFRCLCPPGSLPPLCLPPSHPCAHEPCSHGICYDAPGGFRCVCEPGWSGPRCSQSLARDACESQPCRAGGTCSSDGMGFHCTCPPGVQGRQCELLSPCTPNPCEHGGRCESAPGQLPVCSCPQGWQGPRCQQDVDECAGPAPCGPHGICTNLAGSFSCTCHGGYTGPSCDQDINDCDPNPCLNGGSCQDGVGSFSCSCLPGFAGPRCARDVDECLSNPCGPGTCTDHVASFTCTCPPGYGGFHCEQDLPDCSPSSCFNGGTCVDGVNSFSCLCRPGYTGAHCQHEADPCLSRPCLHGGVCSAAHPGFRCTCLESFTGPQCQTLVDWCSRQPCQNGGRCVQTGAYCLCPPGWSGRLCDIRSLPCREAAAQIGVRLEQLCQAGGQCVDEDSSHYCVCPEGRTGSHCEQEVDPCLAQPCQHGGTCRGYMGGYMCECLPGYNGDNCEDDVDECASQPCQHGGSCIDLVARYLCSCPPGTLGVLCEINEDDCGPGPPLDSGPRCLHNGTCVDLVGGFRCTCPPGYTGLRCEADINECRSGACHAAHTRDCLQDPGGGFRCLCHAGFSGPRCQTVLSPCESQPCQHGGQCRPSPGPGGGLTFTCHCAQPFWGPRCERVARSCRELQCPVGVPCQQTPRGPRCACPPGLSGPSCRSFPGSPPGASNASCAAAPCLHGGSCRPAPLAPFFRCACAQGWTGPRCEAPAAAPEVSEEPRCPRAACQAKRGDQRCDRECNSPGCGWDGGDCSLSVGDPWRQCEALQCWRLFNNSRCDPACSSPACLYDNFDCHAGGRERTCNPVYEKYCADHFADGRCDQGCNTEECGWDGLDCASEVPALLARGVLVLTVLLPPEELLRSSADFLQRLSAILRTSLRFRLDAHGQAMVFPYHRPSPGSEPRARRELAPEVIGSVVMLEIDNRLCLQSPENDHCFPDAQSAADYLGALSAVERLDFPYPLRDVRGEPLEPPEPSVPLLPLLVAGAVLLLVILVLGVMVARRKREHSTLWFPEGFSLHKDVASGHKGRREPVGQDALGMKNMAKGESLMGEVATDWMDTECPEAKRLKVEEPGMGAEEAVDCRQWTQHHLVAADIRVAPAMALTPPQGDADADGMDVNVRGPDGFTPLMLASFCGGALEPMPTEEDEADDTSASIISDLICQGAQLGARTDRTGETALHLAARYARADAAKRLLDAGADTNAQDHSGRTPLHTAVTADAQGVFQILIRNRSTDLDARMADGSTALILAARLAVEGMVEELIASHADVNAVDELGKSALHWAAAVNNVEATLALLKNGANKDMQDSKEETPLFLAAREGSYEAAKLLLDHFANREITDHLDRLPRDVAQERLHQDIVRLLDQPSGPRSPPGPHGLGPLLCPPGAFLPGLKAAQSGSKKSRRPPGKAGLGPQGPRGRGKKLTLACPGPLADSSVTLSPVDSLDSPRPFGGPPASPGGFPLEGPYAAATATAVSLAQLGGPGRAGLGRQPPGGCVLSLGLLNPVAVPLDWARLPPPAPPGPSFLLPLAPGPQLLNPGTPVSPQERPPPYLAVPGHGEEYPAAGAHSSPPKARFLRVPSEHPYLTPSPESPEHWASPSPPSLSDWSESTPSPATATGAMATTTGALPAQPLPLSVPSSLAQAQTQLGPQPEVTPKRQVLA
A short description of assay [10]: small-molecule microarray binders of probe aEGFR, primary screen, biochemical, biotinylated probe, 635/667 nm fluorescence (AID 1097).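 Further: probe is a biotinylated anti-EGFR antibody binding compounds printed on slides; score combines fluorescence near 667 nm and signal to noise of each spot.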 The settings on record: higher = more signal.

Active and inactive are the calls of the source.

As to `[N-]=[N+]=Nc1ccccc1[C@H]1OC(c2ccc(OCCCO)cc2)=N[C@@]1(Cc1ccccc1)C(=O)N1CCOCC1`, the composite z-score in assay [1] amounted to 1.46; in assay [5], 3.23; in assay [7], 0.275; in assay [8], 0.449; in assay [9], 1.15; in assay [10], 0.0881. Also, the z-score was -1.44 (inactive) in assay [2], -1.02 (inactive) in assay [3], 1.91 (inactive) in assay [4] and 0.551 (inactive) in [6].

As for `CC(C)CN1C(=O)[C@@]2(c3ccc([N+](=O)[O-])cc3)CC(=O)N(C3CCCCC3)[C@@H]2c2ccc(CO)cc21`, the composite z-score in assay [1] is -1.13; in assay [5], -0.709; in [7] it was -0.113; in assay [8], -1.13; in [9], -0.626; in [10], -0.261. In addition, the z-score in assay [2] was 0.0926 (inactive); in assay [3] it was 0.612 (inactive); in assay [4] it was -1.78 (inactive); in assay [6] it was 0.733 (inactive).

As to `O=C1OCCC=C[C@H]2OC34C=CCN(CCN5CCOCC5)C(=O)[C@H]3N(CCCCCO)C(=O)[C@@H]4C12` (stereo not given in full), the composite z-score is 1.48 in [1]; 3.34 in [5]; -0.138 in [7]; 0.0669 in [8]; 0.193 in [9]; -0.158 in assay [10]. Also, the z-score in assay [2] was -0.776 (inactive); in assay [3], -0.0455 (inactive); in assay [4], -0.379 (inactive); in assay [6] it was 0.444 (inactive).

Turning to `OCC1C=C(/C=C/c2ccccc2)CN1Cc1ccccc1Br` (stereo not given), the composite z-score in assay [1] is 0.94; in [5], 1.44; in assay [7], 0.0265; in assay [8] it was 0.876; in [9], 0.854; in assay [10], 0.0339. For the same molecule, the z-score in assay [2] is -0.486 (inactive); in assay [3] it was -11.3 (active); in [4] it was -1.4 (inactive); in [6], 1.58 (inactive).

Take `COC(=O)C(CC#Cc1ccc2c(c1)[C@]1(C(=O)N2)[C@H](c2ccccc2OCCO)N2[C@H](c3ccccc3)[C@H](c3ccccc3)OC(=O)[C@H]2[C@@H]1C(=O)O)C(=O)OC`: the composite z-score in [1] is 1.57; in assay [5], 2.37; in assay [7], 0.264; in [8], 0.793; in assay [9] it was 0.691; in assay [10], -0.0032. Also, the z-score in assay [2] was 2.46 (inactive); in assay [3] it was 0.521 (inactive); in [4], -0.188 (inactive); in [6] it was 0.871 (inactive).

As to `COC(=O)[C@@]1(CCC(=O)OC(C)(C)C)N=C(c2ccc(OCCCO)cc2)O[C@H]1c1ccccc1`, the composite z-score is 0.899 in [1]; 1.29 in assay [5]; 0.0478 in assay [7]; -0.105 in assay [8]; 0.194 in assay [9]; -0.125 in [10]. The z-score in assay [2] was -0.144 (inactive); in assay [3], -2.78 (inactive); in assay [4], 3.15 (inactive); in [6], -2.76 (inactive).

With `NCCCCCCNC(=O)[C@H]1C[C@H]2C(=O)N[C@@H](Cc3ccccc3)C(=O)N2[C@H]1c1cccc(OCCO)c1`, the composite z-score in assay [1] amounted to 0.753; in assay [5], 1.66; in [7] it was 0.255; in assay [8], 0.337; in assay [9] it was 0.347; in assay [10], 0.0562. The z-score in assay [2] is 0.106 (inactive); in assay [3], 0.269 (inactive); in assay [4], -0.689 (inactive); in [6], 0.524 (inactive).

For `C=C(CCCC)/C(=C/C[C@H](OC(C)=O)c1ccccc1OCCO)c1cnc2ccccc2c1`, the composite z-score in [1] is 1.32; in assay [5] it was 1.15; in [7], -0.235; in assay [8], 0.788; in assay [9] it was 1.1; in [10], -0.142. In addition, the z-score in assay [2] was 0.617 (inactive); in assay [3] it was -0.654 (inactive); in [4], 0.826 (inactive); in [6] it was 0.02 (inactive).

For the molecule `O=C1NC(=O)C2C1C=CC(C(O)C1CC=CCC1)N2Nc1ccccn1` (stereo not given), the composite z-score is 0.241 in assay [1]; 0.861 in [5]; 0.113 in [7]; -0.0801 in assay [8]; 0.328 in [9]; 0.26 in assay [10]. Besides, the z-score was 1.13 (inactive) in [2], 0.869 (inactive) in assay [3], 0.728 (inactive) in [4] and -0.813 (inactive) in assay [6].

For `O=C1[C@H]2C=C(I)[C@H](C[C@@H]2OCCCCO)[C@@]12CO2`, the composite z-score was 0.9 in [1]; 0.512 in assay [5]; -0.0534 in [7]; 0.573 in [8]; 0.186 in assay [9]; -0.165 in [10]. In addition, the z-score in [2] is -1.04 (inactive); in assay [3] it was -0.983 (inactive); in assay [4] it was 0.0593 (inactive); in [6], -1.09 (inactive).

In the case of `COC(=O)[C@@]1(Cc2ccccc2)[C@H]2c3cc(C(=O)N4CCCC4)n(Cc4ccc(O)c(OC)c4)c3C[C@H]2CN1C(=O)c1ccccc1`, the composite z-score in assay [1] is -0.358; in [5], 3.43; in assay [7] it was 0.641; in assay [8] it was -0.786; in assay [9], 0.79; in [10] it was 0.249. Besides, the z-score in [2] is 1.21 (inactive); in assay [3], 0.943 (inactive); in [4] it was 2.06 (inactive); in assay [6], -0.667 (inactive).

For `C#CCN(C/C=C/c1ccccc1)[C@H](CO)c1ccccc1`, the composite z-score in [1] is -0.019; in assay [5], 0.0638; in assay [7], -0.319; in [8] it was 1.12; in assay [9], 0.39; in [10], -0.215. The z-score is -3.99 (inactive) in assay [2], -21.4 (active) in assay [3], -1.64 (inactive) in assay [4] and 0.408 (inactive) in [6].

As for `Cc1c(NC(=O)/C(C#N)=C/c2cccc([N+](=O)[O-])c2)c(=O)n(-c2ccccc2)n1C`, the composite z-score in [1] is 0.366; in [5], 1.92; in assay [7] it was -0.26; in [8], 0.21; in [9], 1.07; in assay [10] it was 0.006. For the same molecule, the z-score in assay [2] was -3.18 (inactive); in assay [3], -2.55 (inactive); in assay [4] it was -2.2 (inactive); in assay [6], 0.0751 (inactive).

On to `O=C1[C@H]2C=C(Br)[C@H](C[C@@H]2OCCCCCCO)[C@@]12CO2`, for which the composite z-score in assay [1] is -0.729; in assay [5], -0.283; in assay [7] it was 0.0183; in assay [8] it was 0.387; in assay [9] it was -0.615; in assay [10], -0.131. Further, the z-score in assay [2] was 0.335 (inactive); in [3], -1.29 (inactive); in assay [4] it was 1.32 (inactive); in assay [6], -1.74 (inactive).

As to `CC(C)NC(=O)[C@@H]1c2ccccc2C(=O)N(C(C)C)[C@H]1c1ccc(CO)cc1`, the composite z-score is 1.44 in assay [1]; 2.99 in assay [5]; -0.0478 in [7]; -1.94 in assay [8]; -0.715 in assay [9]; -0.44 in assay [10]. Also, the z-score in assay [2] was 0.549 (inactive); in assay [3], 0.458 (inactive); in [4] it was 0.386 (inactive); in [6], 1.36 (inactive).
